According to PubChem BioAssay:
A number with no mark means an inactive call. For part of these data: Entries with a potency or affinity are not part of this list. The source made the active and inactive calls. Unless noted, how the calls were made is not given here.

What was measured:
[1] = antimalarial activity against Dd2 strain (AID 2302;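 active means growth inhibition above 50% at the single 2 µM test dose, taken to imply half-maximal potency below 2 µM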;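 further: 0% = DMSO untreated growth and 100% = chloroquine plus artemisinin killed control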); conditions: P. falciparum Dd2 in RBCs, LDH growth readout, 72 h; at 2 µM; hits give high values
[2] = human hepatoma cell viability loss – ATP luminescence, cytotoxicity control for P. falciparum antimalarial project, primary screen (AID 2303;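 active means inhibition above 50%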;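 further: 0% = DMSO wells and 100% = digitonin-killed cells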); conditions: HepG2 viability, 24-48 h, at 10 µM, hits give high values
[3] = target: L-lactate dehydrogenase (Plasmodium falciparum (isolate CDC / Honduras)) (UniProt Q27743); test: PfLDH activity inhibition – cell lysate, 3D7 strain, counter-screen for P. falciparum growth inhibition project (AID 2304);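 further: 0% = vehicle and 100% = reference inhibitor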; conditions: P. falciparum 3D7 crude extract, LDH APAD/NBT absorbance; at 2 µM; hits give high values
[4] = inhibition of 3D7 malaria parasite growth – strain 3D7 (AID 2306);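 further: 0% = DMSO wells and 100% = chloroquine plus artemisinin control wells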; conditions: P. falciparum 3D7 erythrocytic growth, LDH absorbance, 72 h; at 2 µM; hits give high values
[5] = target: Calcium-dependent protein kinase 1 (Plasmodium falciparum (isolate 3D7)) (UniProt P62344); test: PfCDPK1 kinase inhibitors, biochemical, TCAMS library (AID 1159585; cut-off not given, nearly all actives have IC50 up to about 0.98 µM;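 further: inhibitors leave more ATP so luminescence rises with inhibition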); conditions: recombinant PfCDPK1, Kinase-Glo ATP depletion luminescence
[6] = target: Plasmodium falciparum protein kinase 6 (PK6, PF3D7_1337100) (UniProt Q8IDW1); test: PfPK6 kinase inhibitors, biochemical, TCAMS library (AID 1159586); conditions: recombinant PfPK6, Kinase-Glo ATP depletion luminescence
[7] = target: Protein kinase 7 (PK7), Plasmodium falciparum 3D7 (PF3D7_0213400) (UniProt Q7YTF7); test: inhibition of Plasmodium PK7 catalytic activity – biochemical, TCAMS antimalarial set, Kinase-Glo luminescence (AID 1159587); conditions: recombinant PfPK7, Kinase-Glo ATP depletion luminescence
[8] = target: Calcium-dependent protein kinase 4 (Plasmodium falciparum (isolate 3D7)) (UniProt Q8IBS5); test: PfCDPK4 kinase inhibitors, biochemical, TCAMS library (AID 1159588; cut-off not given, nearly all actives have IC50 up to about 0.91 µM); conditions: recombinant PfCDPK4, Kinase-Glo ATP depletion luminescence
Chain of Calcium-dependent protein kinase 4 (Plasmodium falciparum (isolate 3D7)) (Q8IBS5 whole entry, looked up): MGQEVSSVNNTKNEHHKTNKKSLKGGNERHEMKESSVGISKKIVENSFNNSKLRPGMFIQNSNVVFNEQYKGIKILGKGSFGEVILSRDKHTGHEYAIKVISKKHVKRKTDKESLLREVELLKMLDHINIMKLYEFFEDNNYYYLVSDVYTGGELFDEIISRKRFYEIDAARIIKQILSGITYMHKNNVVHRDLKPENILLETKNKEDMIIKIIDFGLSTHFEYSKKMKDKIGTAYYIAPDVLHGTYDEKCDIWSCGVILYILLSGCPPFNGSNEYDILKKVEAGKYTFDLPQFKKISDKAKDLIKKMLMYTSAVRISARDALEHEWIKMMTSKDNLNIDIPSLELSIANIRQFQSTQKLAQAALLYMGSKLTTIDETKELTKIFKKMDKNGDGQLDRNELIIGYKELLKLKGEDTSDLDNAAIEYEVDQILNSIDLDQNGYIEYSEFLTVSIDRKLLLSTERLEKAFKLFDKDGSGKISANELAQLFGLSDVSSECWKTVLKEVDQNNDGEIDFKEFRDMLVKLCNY

Chain of Calcium-dependent protein kinase 1 (Plasmodium falciparum (isolate 3D7)) (P62344 whole entry, looked up): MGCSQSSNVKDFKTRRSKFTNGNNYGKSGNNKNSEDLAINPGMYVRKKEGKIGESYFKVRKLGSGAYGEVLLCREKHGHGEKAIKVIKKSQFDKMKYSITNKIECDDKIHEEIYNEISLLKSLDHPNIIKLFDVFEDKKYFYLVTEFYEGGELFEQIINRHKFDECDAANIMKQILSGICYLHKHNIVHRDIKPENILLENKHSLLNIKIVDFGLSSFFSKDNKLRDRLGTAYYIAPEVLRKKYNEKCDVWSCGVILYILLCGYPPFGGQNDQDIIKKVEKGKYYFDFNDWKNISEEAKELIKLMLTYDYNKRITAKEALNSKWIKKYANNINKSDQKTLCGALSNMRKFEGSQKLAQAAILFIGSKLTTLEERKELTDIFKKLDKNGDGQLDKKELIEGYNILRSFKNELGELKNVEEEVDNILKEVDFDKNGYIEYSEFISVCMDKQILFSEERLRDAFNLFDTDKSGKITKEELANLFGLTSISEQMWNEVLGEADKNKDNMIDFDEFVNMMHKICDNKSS
Chain of Protein kinase 7 (PK7), Plasmodium falciparum 3D7 (PF3D7_0213400) (Q7YTF7 1-343): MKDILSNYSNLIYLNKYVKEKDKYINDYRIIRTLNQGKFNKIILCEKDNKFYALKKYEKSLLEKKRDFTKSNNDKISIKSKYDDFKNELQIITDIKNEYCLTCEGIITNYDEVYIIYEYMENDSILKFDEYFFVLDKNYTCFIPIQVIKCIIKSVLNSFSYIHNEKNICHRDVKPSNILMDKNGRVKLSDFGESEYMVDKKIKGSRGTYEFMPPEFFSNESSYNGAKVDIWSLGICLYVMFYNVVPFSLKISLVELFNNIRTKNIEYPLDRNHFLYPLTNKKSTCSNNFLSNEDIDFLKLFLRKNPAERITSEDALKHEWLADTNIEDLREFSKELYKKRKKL
Chain of L-lactate dehydrogenase (Plasmodium falciparum (isolate CDC / Honduras)) (Q27743 whole entry, looked up): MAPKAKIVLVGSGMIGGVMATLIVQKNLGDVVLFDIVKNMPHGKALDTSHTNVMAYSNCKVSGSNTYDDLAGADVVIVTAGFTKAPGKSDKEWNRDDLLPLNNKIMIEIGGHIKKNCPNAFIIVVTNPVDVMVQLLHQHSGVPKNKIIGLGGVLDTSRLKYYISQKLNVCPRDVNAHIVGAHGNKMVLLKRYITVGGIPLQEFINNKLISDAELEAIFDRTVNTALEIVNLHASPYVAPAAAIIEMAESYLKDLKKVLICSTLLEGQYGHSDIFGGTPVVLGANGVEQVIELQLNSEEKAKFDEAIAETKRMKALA
Chain of Plasmodium falciparum protein kinase 6 (PK6, PF3D7_1337100) (Q8IDW1 1-305): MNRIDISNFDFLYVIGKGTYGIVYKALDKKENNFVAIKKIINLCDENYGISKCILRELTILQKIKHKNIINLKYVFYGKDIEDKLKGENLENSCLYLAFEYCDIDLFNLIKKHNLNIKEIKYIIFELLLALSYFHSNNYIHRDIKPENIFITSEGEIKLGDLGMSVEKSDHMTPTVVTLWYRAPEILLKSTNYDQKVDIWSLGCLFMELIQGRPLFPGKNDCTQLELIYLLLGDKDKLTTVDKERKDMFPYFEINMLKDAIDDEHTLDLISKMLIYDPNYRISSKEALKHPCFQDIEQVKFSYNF

SMILES | growth inhibition [1] | inhibition [2] | inhibition [3] [%] | growth inhibition [4] | outcome [5] | outcome [6] | outcome [7] | outcome [8]
Cc1cccc2[nH]c(-c3cccc(-c4ccc(NC(=O)CS(C)(=O)=O)cc4)c3)nc12 | 8% | 3% | -8 | 85% (active) | inactive | inactive | inactive | inactive
Cc1cc(NC(=O)Nc2ccc(C#N)cc2)c2ccccc2n1 | 49% | 88% (active) | -2 | 100% (active) | inactive | inactive | inactive | inactive
N#Cc1ccc2[nH]cc(CN3CCC4(CC3)CN(CCNCc3ccccc3)C(=O)O4)c2c1 | 0% | -5% | -1 | 100% (active) | inactive | inactive | inactive | inactive
CC1(C)N=C(N)N=C(N)N1OCc1ccc(-c2ccccc2)cc1 | 97% (active) | 64% (active) | -6 | 95% (active) | inactive | inactive | inactive | inactive
CC(C)(CNC(=O)[C@@H]1CCCN(CCOc2ccc(Cl)cc2)C1)c1nc(-c2ccc(Cl)c(O)c2)c(-c2ccncc2)[nH]1 | 57% (active) | 58% (active) | -7 | 92% (active) | inactive | inactive | inactive | inactive
COc1ccc2nc(-c3ccccc3)cc(NCCN(C)C)c2c1 | 23% | -1% | -3 | 101% (active) | inactive | inactive | inactive | inactive
NCCc1cccc(-c2cnc3[nH]cc(-c4ccc(C(=O)O)cc4)c3c2)c1 | 98% (active) | 4% | -2 | 99% (active) | inactive | inactive | inactive | inactive
OC(CNc1ccnc(Nc2cccc(OCCCN3CCOCC3)c2)n1)c1ccccc1 (centres undefined) | 25% | 48% | -4 | 97% (active) | inactive | inactive | inactive | inactive
COc1cccc(C2(c3cccc(OC)c3)N=C(N)N(CCCc3ccccc3)C2=O)c1 | 93% (active) | 3% | 4 | 98% (active) | inactive | inactive | inactive | inactive
CN(C)c1cc(C(=O)N[C@@H](Cc2ccccc2)[C@H](O)CNC2CCCCC2)cc2[nH]ccc12 | 97% (active) | 10% | 3 | 98% (active) | inactive | inactive | inactive | inactive
COc1cc(C(=O)NCCCN2CCN(c3cc(Cl)ccc3OC)CC2)ccc1-c1nc2cc(Cl)c(Cl)cc2[nH]1 | 99% (active) | 12% | -3 | 102% (active) | inactive | inactive | inactive | inactive
CN1CCN(c2ccnc3ccc(NC(=O)Nc4ccc5c(c4)CCC5=O)cc23)CC1 | 67% (active) | 8% | 0 | 100% (active) | inactive | inactive | inactive | inactive
CC(C)c1ccc(NC(=O)c2ccc(C(=O)NC3CCN(CC4CCCCC4)CC3)cc2)cc1 | 5% | 34% | -2 | 98% (active) | inactive | inactive | inactive | inactive
CNC(=O)NC1=NC(C)(C)N(OCc2ccc(Cl)c(Cl)c2)C(NC(=O)NC)=N1 | -3% | 1% | -2 | 99% (active) | inactive | inactive | inactive | inactive
COc1ccc(N2CCN(CCCCNC(=O)c3ccc(NC(=O)c4cc(Cl)cc(Cl)c4)cc3)CC2)c(OC)c1 | 84% (active) | 21% | 2 | 100% (active) | inactive | inactive | inactive | inactive
O=C(Nc1ccc(C(F)(F)F)cc1)NC1CCN(c2ccnc3cc(Cl)ccc23)CC1 | 74% (active) | 22% | -3 | 102% (active) | inactive | inactive | inactive | inactive
CC(=O)Nc1ncc(C(=O)Nc2ccc(-c3cccc(-c4nc5ccc(C(F)(F)F)cc5[nH]4)c3)cc2)s1 | 92% (active) | 79% (active) | 3 | 101% (active) | inactive | inactive | inactive | inactive
Nc1nc2c(c(=O)[nH]1)CN(S(=O)(=O)c1ccc(C(=O)N[C@@H](CCC(=O)O)C(=O)O)cc1)CC2 | 96% (active) | 49% | 6 | 95% (active) | inactive | inactive | inactive | inactive
